# Most compounds without a hit are left out; they make up all but 2.4% or so of the library.
# cardiac RTF act: cardiac RTF calcium sensitivity activators, primary screen, biochemical, IANBD-TnC fluorescence, EC20 calcium; Troponin I, cardiac muscle (Homo sapiens) + Troponin T, cardiac muscle (Homo sapiens) + …; activation, % at 7.2 µM; AID 493008, 2010; hit rate 0.24% among 340,000; IANBD-labeled TnC RTF fluorescence at EC20 calcium; 0% EC20 calcium, 100% full calcium;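 active = activation above the mean over all tested compounds plus 3 SD, cut at about 30% in these data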;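 note: rise in fluorescence read as greater calcium sensitivity of cardiac thin filaments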
# CRFR2-BP antag: antagonists of CRF-BP/CRF-R2 complex, primary screen, cell-based, HEK293, calcium dye fluorescence, uHTS. inhibition, % at 11.8 µM. CRF-induced calcium fluorescence. hit rate 0.59% among 350,000;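 active = inhibition of the ligand-induced calcium signal above about 50% at the single tested concentration, limit read from the data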
# RTF Ca sens inh: cardiac RTF calcium sensitivity inhibitors, primary screen, biochemical, IANBD-TnC fluorescence, EC70 calcium; IANBD-labeled cardiac RTF, Ca2+ fluorescence; inhibition, % at 7.15 µM; hit rate 0.12% among 340,000; AID 493244, 2011;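 active = inhibition above the mean inhibition of all tested compounds plus 3 SD, cut at about 17% in these data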;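 note: assay run at fixed EC70 calcium of 1.6 mM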
# TMEM16A inh: TMEM16A chloride channel inhibitors, primary screen, cell-based, HTS; HEK293 TMEM16A/YFP iodide influx fluorescence, ionomycin; hit rate 1.2% among 310,000; Anoctamin-1 (Mus musculus), Q8BHY3; normalized B-score (activity score, 25-100; higher = stronger inhibition) at 10 µM;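 active = ratio plate-corrected score three or more library SD toward inhibition, starting fluorescence score within five deviations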;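 note: score derived from kinetic fluorescence span divided by baseline fluorescence per well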
# CRFBP-R2 agonist: agonists of CRF-BP/CRF-R2 complex, primary screen, cell-based, HEK293, calcium dye fluorescence, uHTS; AID 588473, 2011; CRF-binding protein / CRF receptor 2 complex (human); hit rate 0.46% among 350,000; calcium dye fluorescence (FLIPR); percent of saturating CRF peptide response; activation, % at 13.2 µM;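 active = activation of at least 50%, plus an integration ratio under a set limit after plate pattern correction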;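 note: plate controls were neutral control wells without compound for no effect and CRF at EC100 for full effect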
# TMEM16A act: TMEM16A chloride channel activators or potentiators, primary screen, cell-based, HTS. HEK293 TMEM16A/YFP-H148Q/I152L, iodide quench fluorescence; hits give low values. B-score at 10 µM. Anoctamin-1 (Mus musculus), Q8BHY3. hit rate 0.3% among 340,000;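 active = fluorescence-ratio B-score plate-corrected deviation score at least 3 library SD below zero, with starting fluorescence score within 5 deviations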;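 note: channel opened by trigger with iodide after compound preincubation; score built on the fluorescence ratio of max minus min over baseline; more negative score means more quench and so TMEM16A activation or potentiation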
# TMEM16A reconf: TMEM16A chloride channel inhibitors, confirmation, cell-based, re-confirmation | shares compounds with TMEM16A inh | hit rate 39% among 2,300 | AID 652189, 2013 | inhibition, % at 10 µM | HEK293 TMEM16A/YFP-H148Q, iodide quench fluorescence; ionomycin added to raise cell calcium;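 active = mean duplicate percent inhibition, scaled so buffer wells are 0 and the reference blocker 100, over three buffer SD above buffer mean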
# HEK293 Ca mobil: calcium mobilization in TMEM16A/YFP HEK293 cells, confirmation, counter-screen for TMEM16A inhibitor project; shares compounds with TMEM16A inh; hit rate 2% among 2,300; Fluo4 calcium mobilization; calcium response (% of ionomycin), % at 10 µM; AID 652231, 2013;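 active = duplicate-averaged calcium signal over 20% of the ionomycin maximum, relative to buffer baseline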;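 note: each well's signal is peak minus trough fluorescence divided by its pre-addition baseline; 0% = buffer wells and 100% = ionomycin wells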
# YFP-HEK293 quench: iodide YFP quench changes in parental YFP-HEK293, counter-screen for TMEM16A inhibitor project, cell-based; shares compounds with TMEM16A inh; ionomycin; YFP ratio F(max-min)/F0 at 10 µM; 2,300 tested, under 10 active;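 active = yellow fluorescent protein signal ratio exceeding the buffer control mean by over 5 SD of those controls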;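 note: ratio is mean of duplicate wells from kinetic YFP trace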
# ClC-1 inh: ClC-1 chloride channel inhibition, selectivity assay for TMEM16A inhibitor project, cell-based, voltage-dependent ClC-1. ratio percent, % at 10 µM. CHO ClC-1-YFP, iodide influx fluorescence quench; iodide control reads 0, buffer control 100. 2,300 tested, under 10 active. AID 652236, 2013. shares compounds with TMEM16A inh;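 active = duplicate-mean ratio percent above the mean of iodide-only control wells, which defines zero, plus 5 of their SD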;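 note: higher percent means stronger block of ClC-1 iodide influx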
# Numbers without * were called inactive; i = inactive; x = not tested or not shown.
SMILES,cardiac RTF act,CRFR2-BP antag,RTF Ca sens inh,TMEM16A inh,CRFBP-R2 agonist,TMEM16A act,TMEM16A reconf,HEK293 Ca mobil,YFP-HEK293 quench,ClC-1 inh
COc1cccc(CN2CCC(C(=O)N3CCC(C)CC3)CC2)c1,6,4,-3,i,1,i,x,x,x,x
Cc1ccc(NC(=O)CNc2cccc(C)c2C)c(C)c1,-3,-2,-1,100*,0,i,i,i,-0.82,-10
Cc1ccc(C(=O)Nc2ccc(C)c(S(=O)(=O)Nc3ccccc3Cl)c2)s1,2,-8,6,100*,-1,i,i,i,-0.22,18
COc1ccc(-n2c(SCCC(=O)O)nnc2-c2ccncc2)cc1,-6,9,-4,100*,1,i,i,i,-1.2,2
Cc1ccc2nc(-c3ccc(SCC(=O)Nc4ccc5c(c4)OCCO5)nc3)[nH]c2c1,-3,11,0,i,-3,i,x,x,x,x
COc1ccccc1C(c1nnnn1CCc1ccccc1)N1CCCCCC1 (configuration not stated),-10,20,-13,25*,1,i,18%*,i,-1.1,-3
Cc1cc(C)c(NC(=O)CCCCCNC2CCCCC2)c(C)c1,1,-3,-12,i,1,i,x,x,x,x
CCOC(=O)N1CCN(c2nc(-c3ccc(Cl)cc3)cs2)CC1,1,-4,3,i,-2,i,x,x,x,x
COc1ccc(-n2cc(C(=O)c3cc(Cl)ccc3O)cc(C#N)c2=O)cc1,3,13,-20,i,1,i,x,x,x,x
Cc1nc2ccccc2n1Cc1ccc(Cl)cc1,-4,45,-14,25*,1,i,42%*,i,-1.1,-26
CCn1nc(C)cc1C(=O)N1CCCC(CCC(=O)NCc2ccccc2F)C1 (configuration not stated),4,-8,-17,i,-2,i,x,x,x,x
Cc1cc(C)cc(NC(=O)c2nnn(Cc3cc(C)ccc3C)c2N)c1,-6,-75,-1,25*,54*,-4.6*,42%*,i,-1.1,-5
Clc1ccccc1CSC1=NCCCN1,-4,-7,2,100*,1,i,i,i,-1.1,-11
CCOC(=O)c1c(C)[nH]c(C(=O)OC/C(O)=C(\C#N)c2nc3ccccc3[nH]2)c1C,2,-15,4,100*,2,-7.5*,i,i,-0.93,0
Cc1ccc(C(=O)N/N=C/c2cn(Cc3ccccc3)c3ccccc23)cn1,8,-2,-5,25*,-1,i,i,i,-1.2,-13
O=Cc1ccc(N2CCCC2)c([N+](=O)[O-])c1,8,6,-11,i,-2,i,x,x,x,x
NCCNC(=O)c1c(O)c2cccc3c2n(c1=O)CCC3,-1,-3,8,i,0,i,x,x,x,x
Fc1ccc(-c2nnc(CN3CCN(c4ncc(C(F)(F)F)cc4Cl)CC3)o2)cc1,2,4,-6,100*,1,i,i,i,-1.1,-19
O=C(c1ccc2c(c1)OCCO2)N1CCN(Cc2ccccc2)CC1,1,-7,-8,i,0,i,x,x,x,x
COc1ccc(Cn2c(CCC(=O)Nc3ccc(CC#N)cc3)nc3cccnc32)cc1,-6,7,5,25*,-3,i,i,i,-1.1,-6
COc1ccc([N+](=O)[O-])cc1NC(=O)C(C)Sc1ccc(C)cc1 (configuration not stated),-2,0,5,i,0,i,x,x,x,x
C=CCCC(=O)N1CCCC(Cc2cccc(Cl)c2)(C(=O)OCC)C1 (configuration not stated),5,10,2,i,1,i,x,x,x,x
CCCOC(=O)c1ccc(NS(=O)(=O)c2cccs2)cc1,-5,-12,6,25*,-1,i,i,i,-0.95,2
CCCn1c(CC)nc([N+](=O)[O-])c1Sc1ccc(F)cc1,-2,-2,-2,25*,-5,i,i,i,-0.95,-6
CCCCCSc1nnc(-c2cc(Br)ccc2N)c(=O)[nH]1,1,18,-3,25*,-1,i,i,i,-1.2,-11
SMILES,cardiac RTF act,CRFR2-BP antag,RTF Ca sens inh,TMEM16A inh,CRFBP-R2 agonist,TMEM16A act,TMEM16A reconf,HEK293 Ca mobil,YFP-HEK293 quench,ClC-1 inh
CCN(CC)c1ccc(C=C2C(=O)OC3(CCCCC3)OC2=O)cc1,7,-20,-6,i,32,i,x,x,x,x
Cc1ccc(C(=O)Cn2c(C(=O)OCCO)cc3ccccc32)cc1,1,-3,-2,i,0,i,x,x,x,x
O=[N+]([O-])c1ccc(COc2cccc(CNc3ccc(F)cc3)c2)cc1,1,12,-3,i,-1,i,x,x,x,x
COc1ccc(C2C(C(=O)N3CCN(c4ccccc4)CC3)c3ccccc3C(=O)N2C)cc1OC (configuration not stated),5,-13,-19,100*,1,i,i,i,-1.1,-30
CCN1C[C@@H]2[C@@H]3C(=O)N(Cc4ccccc4)C(=O)[C@@H]3[C@](CC)(C1=O)N2C(=O)c1ccc(C(F)(F)F)cc1,2,-7,-11,x,0,i,x,x,x,x
COC(=O)C1=C(C)N(C)C(C)=C(C(=O)OC)C1c1ccncc1,1,17,-16,i,-5,i,x,x,x,x
O=c1[nH]c2ccc(S(=O)(=O)Nc3ccc(Cl)cc3)cc2[nH]1,0,0,-7,i,-3,i,x,x,x,x

# Screening data deposited in PubChem BioAssay by several laboratories.
